Screening data from PubChem.
Hits are enriched below; roughly 4.9% of the tested compounds scored in any of these assays.
Platelet DG rel – modulates dense granule release in human platelets; human platelet-rich plasma, SFLLRN dense granule ATP release, luminescence; inhibition, %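 (compounds screened at 7.5 µM in platelet-rich plasma)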; actives 0.22% (n = 300,000);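 active = mean replicate score, as percent of positive control, at or above 50; inconclusive = mean below 50 but at least one replicate at or above 50; inactive = mean and every replicate below 50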
MPTP block – inhibitors of mitochondrial permeability transition pore | isolated mouse mitochondria, Ca2+ swelling absorbance, 30 min | actives 1.4% (n = 360,000) | AID 602449 | inhibition, % at 10 µM;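 active = inhibition of 50% or more, scaled per plate between neutral and stimulator controls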
HSF1 activator – increases HSF-1 driven luciferase reporter signal; activation, % at 9 µM; NIH3T3-HGL HSF-1 luciferase reporter, MG132, 8 h; 100% = twice DMSO control signal; actives 1.7% (n = 300,000);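 active = mean replicate activation of at least 50% with a set share of replicates each reaching 50%; inconclusive = only one of those two conditions met; inactive = mean below 50% and too few replicates reaching it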
dFosB act-1 – activators of mouse delta FosB homodimer | purified delta FosB, TAMRA-CDK5 oligo fluorescence polarization; percent of positive-control signal above neutral wells | actives 0.99% (n = 340,000) | P13346 | activation, % at 25 µM;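 active = mean activation above about 17%, with every replicate also reaching it, limit read from the data, passing the limit was not always enough; inconclusive = only one of the two conditions met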
Target sequence (P13346 whole entry, looked up): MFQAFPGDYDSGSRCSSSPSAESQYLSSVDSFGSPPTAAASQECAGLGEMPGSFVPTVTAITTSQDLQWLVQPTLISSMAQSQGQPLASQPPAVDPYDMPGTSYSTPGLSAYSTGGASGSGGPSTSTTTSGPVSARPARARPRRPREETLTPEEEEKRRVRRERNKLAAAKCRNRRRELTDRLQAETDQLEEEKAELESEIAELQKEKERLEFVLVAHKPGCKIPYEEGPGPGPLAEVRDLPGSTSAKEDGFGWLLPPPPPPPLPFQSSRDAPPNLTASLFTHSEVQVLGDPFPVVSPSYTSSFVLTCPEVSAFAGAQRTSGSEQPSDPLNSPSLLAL
HSP90 refold inh – HSP90 refolding inhibition in rabbit reticulocyte lysate. luciferase refolding luminescence, 3 h. actives 0.91% (n = 290,000). inhibition, % at 5.6 µM. AID 1789;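 active = inhibition above the screen-wide mean plus 3 SD, computed separately per campaign, cut at about 16% in these data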;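 note: inhibitors lower the luminescence because luciferase stays unfolded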
HSF1 inh – HSF1 inhibition; AID 2098; NIH3T3-HGL HSE-luciferase, MG132-induced, luminescence 8 h; hits give low values; activity change, negative = inhibition, % at 7.5 µM (by protocol); actives 0.77% (n = 300,000);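 active = more than half of replicate wells show activity change below -50%, luminescence cut by over half; inconclusive = some wells, but at most half, below -50%; inactive = no replicate well below -50%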;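 note: luciferase reports HSF-1 transcriptional activity via heat shock element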
dFosB act-2 – activators of mouse delta FosB homodimer DNA binding. shares compounds with dFosB act-1. activation, % at 24.9 µM. 2,400 tested, under 10 active. AID 588690. purified delta FosB, TAMRA-CDK5 oligo fluorescence polarization; normalised: neutral wells 0, positive control 100;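 active = highest replicate activation at or above 34% and every replicate reaching that threshold; inconclusive = meets only one of the two criteria; inactive = meets neither criterion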;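 note: higher polarization means more probe DNA bound by delta FosB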
Large screens that a line does not name were inactive (follow-up assays come after a bar, where shown).

Cc1ccc(-c2cc3c(N=O)c4ccccc4c-3n[nH]2)cc1	Platelet DG rel inconclusive, dFosB act-1 32, HSP90 refold inh 58, HSF1 inh inconclusive | dFosB act-2 inactive
O=C(Cn1nnc(-c2ccccc2F)n1)Nc1cccc2ncccc12	dFosB act-1 26 | dFosB act-2 inactive
COc1ccc(Cn2c(C)c(C)c(C#N)c2NC(=O)Nc2ccccc2)cc1	none
Cc1ccc(-c2nnn(CC(=O)N(Cc3ccccc3)C(C(=O)NC3CCCC3)c3ccncc3)n2)o1 (configuration not stated)	dFosB act-1 33 | dFosB act-2 inactive
Cc1cc(C)cc(NC(=O)CSc2nc(N)c(NC(=O)c3cccs3)c(=O)[nH]2)c1	dFosB act-1 31 | dFosB act-2 inactive
CN1/C(=C\C(=O)CSc2nnc(NCc3ccccc3)s2)C(C)(C)c2ccccc21	dFosB act-1 23 | dFosB act-2 inactive
O=C(Cn1c(=O)n(CC(=O)NCc2ccccc2)c2ccccc21)NCc1ccccc1	dFosB act-1 24.5 | dFosB act-2 inactive
COc1ccc(/C=C/C(=O)NC(=S)Nc2ccc(S(N)(=O)=O)cc2)cc1OC	dFosB act-1 47 | dFosB act-2 inactive
COc1ccc(/C=C/C(=O)NC(=S)Nc2ccccc2C(=O)NC2CCCCC2)cc1	dFosB act-1 44 | dFosB act-2 inactive
CC(=O)Nc1ccc2nc(NC(=O)COc3cccc(C)c3)sc2c1	dFosB act-1 46.9 | dFosB act-2 inactive
O=C1CCN(Cl)C(=O)N1Cl	none (no result: Platelet DG rel, HSF1 activator, dFosB act-1, HSP90 refold inh, HSF1 inh)
COC(=O)c1c(NC(=O)C2CC2)sc(C(=O)Nc2ccccc2)c1C	none
Cn1nc(C(=O)Nc2ccc(Br)cc2)cc1C(=O)Nc1ccc(Br)cc1	dFosB act-1 40.0 | dFosB act-2 inactive
O=C(CN1C(=O)C2CC=CCC2C1=O)Nc1nnc(SCc2c(Cl)cccc2Cl)s1 (configuration not stated)	dFosB act-1 39 | dFosB act-2 inactive
CCCCCc1cc(=O)oc2c(C(CCN3CCCC(C)C3)c3cc(OC)c(OC)c(OC)c3)c(OC)cc(OC)c12 (configuration not stated)	dFosB act-1 19 (no result: HSP90 refold inh) | dFosB act-2 inactive
COc1cc(/C=C(/C#N)c2nc3ccccc3[nH]2)ccc1OCC(=O)Nc1ccccc1C	none (no result: Platelet DG rel, HSF1 activator, HSF1 inh)
COc1cc(CN(C(=O)c2ccco2)C2CCS(=O)(=O)C2)cc(OC)c1OC (configuration not stated)	none
Cc1c(Cl)cccc1NC(=O)CC1Oc2ccccc2NC1=O (configuration not stated)	dFosB act-1 23 | dFosB act-2 inactive
COc1cccc(C(C)NC(=O)Nc2ccccc2Cl)c1 (configuration not stated)	none
CCN1CCN(CCCNC(=O)c2ccc3c(=O)n(CCc4ccccc4)c(=O)[nH]c3c2)CC1	none
O=C(NC(=S)N(CCO)Cc1ccccc1)c1ccc(F)cc1Cl	none
Cc1ccccc1NC(=O)/C(C#N)=C/c1ccc[nH]1	none
Cc1cccc(C(=O)Nc2cc(S(=O)(=O)N3CCOCC3)ccc2N2CCCC2)c1	none (no result: Platelet DG rel, HSF1 activator, HSP90 refold inh, HSF1 inh)
COc1ccc(-n2nc(C(=O)NCC(=O)NCCN(C)C)c3ccccc3c2=O)c(OC)c1	none
O=C(Nc1ccc(-c2noc(COc3ccccc3Cl)n2)cc1)c1ccco1	none
CCOc1ccccc1NC(=O)Cn1nnc(C(=O)NCc2ccco2)c1N	dFosB act-1 28 (no result: Platelet DG rel) | dFosB act-2 inactive
O=C(COc1ccccc1Cl)Nc1ccc(NC(=O)c2ccco2)cc1	dFosB act-1 21 | dFosB act-2 inactive
Cn1ncc2c(Nc3ccc(Br)cc3)nc(Nc3ccc(Br)cc3)nc21	dFosB act-1 53 | dFosB act-2 inactive
Cc1ccc(S(=O)(=O)NCc2ccccc2)cc1C(=O)NC1CCCCC1	none
COc1ccc2c(Cl)c(C(=O)N/N=C/c3ccncc3)sc2c1	dFosB act-1 52 | dFosB act-2 inactive
COc1ccc(NC(=O)N2C[C@H]3CON(C)[C@H]3C[C@H]2c2ccc(N3CCCCC3)cc2)cc1	none (no result: Platelet DG rel, HSF1 activator, dFosB act-1, HSP90 refold inh, HSF1 inh)
CC[C@@H](C)[C@@H]1CN([C@@H](C)CN2CCC[C@H]2CN2C(N)=NC[C@@H]2Cc2ccccc2)C(=N)N1CCCC1CCCC1	none (no result: Platelet DG rel, HSF1 activator, HSP90 refold inh, HSF1 inh)
COc1ccc(/C=N/Nc2cc(N(C)C)nc(N(C)C)n2)cc1	none
Cc1cccc(Cn2c(=O)n(-c3ccc(CC(=O)NCc4ccco4)cc3)c(=O)c3sccc32)c1	dFosB act-1 48.5 | dFosB act-2 inactive
Cc1[nH]c2ccccc2c1C(=O)CN1C(=O)C(=O)N(C2CCCC2)C1=O	dFosB act-1 47 | dFosB act-2 inactive
COc1cc2c(=O)n(Cc3ccccc3)c(=O)n(CC(=O)NCc3ccco3)c2cc1OC	dFosB act-1 31.2 | dFosB act-2 inactive
O=C(Nc1ccccc1C(=O)NC(Cc1ccccc1)C(=O)NC1CCCCC1)c1ccccc1 (configuration not stated)	dFosB act-1 21 | dFosB act-2 inactive
O=C(COc1ccc(/C=N/NC(=O)C(=O)N2CCCCCC2)cc1)Nc1ccccc1Cl	none
COc1ccc(S(=O)(=O)N(C)C)cc1NC(=O)Cc1c[nH]c2ccccc12	none
Cc1nnc(NC(=O)c2ccc(-c3cccc(C(F)(F)F)c3)o2)s1	dFosB act-1 30 (no result: Platelet DG rel, HSF1 activator, HSF1 inh) | dFosB act-2 inconclusive
CCCC(=O)Nc1ccc(Cc2ccc(NC(=O)CCC)c(C(=O)O)c2)cc1C(=O)O	none
NC(=S)N/N=C/c1coc2cc(Br)ccc2c1=O	dFosB act-1 24.3 | dFosB act-2 inactive
OCCN1CCN(c2nc(-c3ccccc3O)nc3ccccc23)CC1	dFosB act-1 24 | dFosB act-2 inactive
O=C(N/N=C/c1ccc(-c2ccccc2Cl)o1)c1ccccc1	dFosB act-1 32.0 | dFosB act-2 inactive
COc1cccc(CC(=O)n2nc(N)c3cc4ccc(OC)cc4nc32)c1	dFosB act-1 32 | dFosB act-2 inactive
O=C(c1ccc2c(=O)n(Cc3ccc(Cl)cc3)c(=S)[nH]c2c1)N1CCCC1	none
Cc1cc(=O)oc2c(C(=O)/C=C/c3ccccc3)c(O)ccc12	none
Cc1ccc(Nc2ncnc(-n3cccc3)n2)cc1Cl	none
C[C@H](CO)N1C[C@H](C)[C@@H](CN(C)C(=O)NC2CCCC2)Oc2cc(Br)ccc2S1(=O)=O	none (no result: Platelet DG rel, HSF1 activator, dFosB act-1, HSP90 refold inh, HSF1 inh)
O=C(Nc1ccc(F)cc1)C1CCN(c2ncnc3c2nc2n3CCCCC2)CC1	dFosB act-1 48 | dFosB act-2 inactive
Cc1noc(C)c1CSCC(=O)N1CCN(c2ccc(F)cc2)CC1	none
Cc1ccc(C(O)(COC(=O)C(C)C)COC(=O)C(C)C)c(O)c1	none
CNc1ccc([N+](=O)[O-])cc1-c1nc2ccccc2[nH]c1=O	dFosB act-1 40 | dFosB act-2 inactive
O=C(CCn1c(=O)oc2ccc(Cl)cc21)N1CCN(c2ccccc2)CC1	none
COc1ccc(NC(=O)c2cc(S(=O)(=O)N3CCS(=O)(=O)CC3)ccc2Cl)cc1	dFosB act-1 51.9 | dFosB act-2 inactive
O=C(O)C1CCCC2CN3CCc4c([nH]c5ccccc45)C3C(O)C21 (configuration not stated)	none
